12-LOX inh = inhibitors of human 12S-lipoxygenase ALOX12; P18054; purified 12hLO, xylenol orange hydroperoxide absorbance; Potency, µM (top dose mostly 108 µM), inactives show top-dose activity change, negative = inhibition, usual class: inhibitors; 1.1% of 580,000 active; also: potency is read from the fitted curve at half-maximal effect; % is scaled to controls: 0 for no effect and ±100 for the full control effect
Target sequence (P18054 whole entry, looked up): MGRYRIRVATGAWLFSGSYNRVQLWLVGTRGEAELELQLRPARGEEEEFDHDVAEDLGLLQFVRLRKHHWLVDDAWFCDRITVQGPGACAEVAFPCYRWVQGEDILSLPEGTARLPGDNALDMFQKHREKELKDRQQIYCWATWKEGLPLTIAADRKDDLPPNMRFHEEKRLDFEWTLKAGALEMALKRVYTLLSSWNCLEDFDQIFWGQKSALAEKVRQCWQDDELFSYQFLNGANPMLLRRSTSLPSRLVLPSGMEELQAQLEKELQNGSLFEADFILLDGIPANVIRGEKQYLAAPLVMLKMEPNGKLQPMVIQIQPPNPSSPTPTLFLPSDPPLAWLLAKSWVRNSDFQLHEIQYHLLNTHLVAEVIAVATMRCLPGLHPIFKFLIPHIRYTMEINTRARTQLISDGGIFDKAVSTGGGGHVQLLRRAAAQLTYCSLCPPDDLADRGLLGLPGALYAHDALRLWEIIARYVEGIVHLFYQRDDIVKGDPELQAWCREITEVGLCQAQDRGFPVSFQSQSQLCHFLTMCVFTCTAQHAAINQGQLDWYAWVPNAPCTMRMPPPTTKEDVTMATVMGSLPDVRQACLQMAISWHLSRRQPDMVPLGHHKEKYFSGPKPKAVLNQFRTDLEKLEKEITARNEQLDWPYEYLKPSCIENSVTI
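Hydroperoxide product was detected by ferrous iron/xylenol orange as the 573 to 405 nm absorbance ratio. Arachidonic acid at 40 uM (final) was turned over for 30 min at room temperature by 150 nM human 12hLO, pH 7.0 Hepes buffer, after 15 min compound preincubation.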
LDHA inh = blocks human lactate dehydrogenase A. P00338. purified LDHA, NADH/diaphorase-resazurin fluorescence; stronger effect = lower value. activity change, % (values are at about 110 or 230 µM). 0.15% of 480,000 active; in the data active = activity change below about -30%; inconclusive = mostly about -25% to -30%;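 also: plate controls were DMSO wells for no effect and wells without enzyme for full effect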
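Human LDH5 at 2 nM final in Tris HCl pH 7.4 with 0.06 mM NADH and 0.2 mM pyruvate, reacted 5 minutes at room temperature. Remaining NADH coupled via diaphorase/resazurin; resorufin fluorescence read at 0 and 20 minutes, normalized to enzyme-free and DMSO wells.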
IDH1 R132H inh = blocks human mutant IDH1 R132H enzyme | O75874 | Potency, µM (top dose mostly 76.6 µM), inactives show top-dose activity change, negative = inhibition, usual class: inhibitors | 0.093% of 390,000 active | IDH1-R132H enzyme, NADPH consumption, diaphorase/resazurin fluorescence; also: potency is read from the fitted curve at half-maximal effect; % is scaled to controls: 0 for no effect and ±100 for the full control effect; nearly all actives have a fitted effect of over 65% in size
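IDH1-R132H (0.5 ug/mL dispensed) in pH 7.5 Tris buffer was preincubated 30 min with compound, then given a substrate mix of 0.016 mM NADPH and 2 mM alpha-KG for 80 min at room temperature; remaining NADPH was read by diaphorase/resazurin fluorescence.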
Nrf2 activator = activators of Nrf2 (ARE) signaling. AREc32 ARE-luciferase reporter (MCF7-derived line), luminescence, 24 h. Potency, µM (top dose mostly 46.1 µM), for inactives: at the top dose activation, usual class: activators. 0.31% of 410,000 active; also: potency is read from the fitted curve at half-maximal effect; % of control where 0% means no effect; nearly all actives have a fitted effect of over 65% in size
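For detection, Steady-Glo was added and plates sat 30 min at RT; before that, AREc32_Fluc cells grown overnight in OPTI-MEM/5% FBS had been treated with 23 nL compound for 24 hr at 37 deg C.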
A549 viability = kills or reduces viability of A549 cells in Nrf2 counter-screen; A549 ARE-Fluc cells, CellTiter-Fluor viability, 18-24 h; 0.16% of 390,000 active; AID 504648; Potency, µM (doses to about 46 µM), for inactives: at the top dose activity change, negative = cytotoxicity, usual class: inhibitors; also: potency is read from the fitted curve at half-maximal effect; % is scaled to controls: 0 for no effect and ±100 for the full control effect
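A549 ARE-Fluc cells in 5% FBS OPTI-MEM, 5000 cells/well, rested 2 h then exposed to compounds in concentration-response for 18-24 h at 37 °C. Viability by CellTiter-Fluor fluorescence (Ex 405/Em 525) after 30 min; luciferase luminescence (BugLite, 15 min, RT) read afterwards.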
Nrf2 inh = blocks Nrf2 signaling; A549 ARE-Fluc reporter, luciferase luminescence, 18-24 h; Potency, µM (series often up to 46 µM), for the others: top-dose activity change, negative = inhibition, most hits filed as inhibitors; 2.1% of 360,000 active; also: potency is read from the fitted curve at half-maximal effect; % is scaled to controls: 0 for no effect and ±100 for the full control effect; nearly all actives have a fitted effect of over 60% in size
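Two sequential reads on A549 ARE_Fluc cells exposed to compound for 18-24 h: a CellTiter-Fluor fluorescence read for viability, then a luciferase luminescence read for Nrf2/ARE activity.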
An asterisk follows results filed as active; u = inconclusive; x = no result given; [ ] = dose if it differs, or a comment. The list is not random: actives were taken first. Their share in the collection is about 2.7%. Unless noted, calls follow the shape of the dose curve; as a rule, active = well fitted curve in the direction sought with a large enough effect; inconclusive = small, poorly fitted or top-dose-only effect, or another doubt; inactive = no such curve, though single readings can be large; an effect the other way counts as inactive or inconclusive.

SMILES	12-LOX inh	LDHA inh	IDH1 R132H inh	Nrf2 activator	A549 viability	Nrf2 inh
O=C(Nc1ccc(OC(F)(F)F)cc1)c1cc(=O)c2ccccc2o1	u	-15	x	x	x	x
N/C(=N\OC(=O)c1cccc(F)c1)c1ccccc1	13%	-6	2%	11µM*	3%	u
CC1CN(S(=O)(=O)c2cccc(C(=O)N=c3sccn3C)c2)CC(C)O1 (stereo not drawn)	4%	-4	3%	3%	-18%	12µM*
COc1cc(C(=O)NC(=S)NNC(=O)[C@H]2C[C@@H]2c2ccccc2)cc(OC)c1OC	32µM*	-17	-2%	-1%	6%	-3%
Fc1ccc(Br)cc1C1C=C(c2ccc(Br)cc2)Nc2ncnn21 (stereo not drawn)	-25%	-6	9%	0%	u	x
O=C(O)c1cc(-c2cccc3ccccc23)nc2ccccc12	-12%	-10	-5%	0%	-7%	-2%
CC1=C(Nc2ccc(C(=O)O)cc2)C(=O)c2ccccc2C1=O	-11%	8	-9%	2%	u	23µM*
CCOc1ccc(NC(=O)C(C)C)c2cccnc12	6%	-17	x	x	x	x
CCCCN1C(=O)/C(=C/C=C2\Oc3ccccc3N2CC)SC1=S	-9%	0	16%	0%	u	-10%
O=C(NC(=S)Nc1ccc2c(c1)OCO2)c1ccccc1	73%	-2	0%	3%	1%	u
CSc1ccc(/C=C/C(=O)c2cc3cc(Cl)ccc3oc2=O)cc1	u	-8	x	x	x	x
CO/N=C(/c1ccc(OC)cc1)c1ccc(OCC(C)C)cc1	-4%	5	x	x	x	x
O=C1c2ccccc2NC(c2ccc(-c3ccc(F)cc3)o2)N1O (stereo not drawn)	40µM*	1	x	0%	2%	8%
CCOc1ccc(OCC)c(NC(=O)c2nnn(Cc3cc(Br)ccc3OC)c2N)c1	3%	0	-3%	1%	1%	-6%
Cc1cccc2nc(-c3ccc(O)cc3)c(Nc3ccc4c(c3)OCCO4)n12	u	0	x	x	x	x
COc1cc(N2C(=O)C=CC2=O)c(OC)cc1Cl	16µM*	-2	-3%	-1%	u	u
CC(=O)c1ccc(NC(=O)c2ccc(-c3nc(CSc4ccccc4)c(C)o3)cc2)cc1	u	-6	-5%	1%	1%	10µM*
Cc1cc(C)n(-c2nc3cc(Cl)ccc3nc2NCc2cccnc2)n1	-3%	0	x	x	x	x
Cn1cc([N+](=O)[O-])c(C(=O)Nc2ccc3nc(-c4ccccc4)[nH]c3c2)n1	-17%	-1	19%	25µM*	-1%	u
CC(=O)c1ccc(OCCNS(=O)(=O)c2ccc(-n3cnnn3)c(C)c2)cc1	52%	0	-9%	0%	-8%	5.8µM*
COc1cccc(C(=O)NC2CCN(c3cc(-c4ccc(Cl)cc4)[nH]n3)C2)c1 (stereo not drawn)	-6%	x	x	x	x	x
CCc1ccc(OCC(=O)NC(c2ccccc2)c2cccs2)cc1 (stereo not drawn)	u	-2	x	x	x	x
Cc1ccccc1S(=O)(=O)Cc1ccc(C(=O)N2CCN(c3cccc(Cl)c3)CC2)o1	-6%	-4	-15%	0%	-23%	18µM*
NNC(=O)CCSCc1ccc(Cl)cc1	-7%	0	x	x	x	x
CSc1ccc(CN2CCN(C(=O)CC(C)C)CC2)cc1	u	-23	0%	-1%	0%	26µM*
SMILES	12-LOX inh	LDHA inh	IDH1 R132H inh	Nrf2 activator	A549 viability	Nrf2 inh
Cc1ccc(C(C)NC(=O)c2cccs2)cc1 (stereo not drawn)	10µM*	-6	0%	-1%	0%	29%
Cc1nc2ccccc2c(C)c1CC(=O)NC(C)c1ccco1 (stereo not drawn)	-7%	-12	x	x	x	x
CCCn1c(=O)[nH]c(=O)c2c1nc(-c1ccc3ccccc3c1)n2CCN1CCOCC1	3%	-3	x	x	x	x
Clc1cccc(Nc2nc3nonc3nc2N2CCCCC2)c1	6%	7	x	x	x	x
O=C(NCc1ccco1)c1ccc(COc2cccc3ccccc23)cc1	11%	-4	0%	3%	-15%	16µM*
CCn1c(SCC(=O)N/N=C/c2c[nH]c3ccccc23)nnc1-c1ccc(C(C)(C)C)cc1	-26%	0	-3%	0%	u	16µM*
CC1CCC(NC(=O)COC(=O)c2ccco2)CC1 (stereo not drawn)	-6%	-3	-5%	0%	-9%	2%
O=C(Nc1nnc(-c2ccccc2SCc2ccccc2)s1)Nc1ccccc1F	x	-4	4%	5%	-2%	17%
COc1ccc(NC(=O)c2cc(C)no2)cc1	13µM*	0	2%	1%	-6%	u
COC(=O)c1ccc(C2/C(=C(/O)c3ccc(OC)cc3)C(=O)C(=O)N2Cc2ccco2)cc1 (stereo not drawn)	u	2	0%	0%	-8%	u
O=C(NCCCc1ccccc1)c1cc(C2CC2)nc2ccccc12	u	-3	x	x	x	x
O=C(O)CN1C(=O)/C(=C\c2cc(Br)ccc2OCc2ccc(F)cc2)SC1=S	2.5µM*	-34*	3%	4%	u	-25%
Cc1ccc(NC(=O)CSc2nnc(C)c(=O)n2N)c(C)c1	u	-37*	1%	3%	-1%	0%
